Results reported in PubChem BioAssay (NCI).
Compounds without any hit were thinned out: in the full panel of roughly 83,000, 20% have a hit.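 Percent growth is the endpoint: 0 to 100 indicates growth inhibition (40 means 60% inhibition), 0 means no net growth, and negative values indicate cell death.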 A number with no mark means an inactive call. The source made the active and inactive calls. The calls were made as follows: active = growth percent below 10; inactive = the rest.

System: HL-60(TB) leukemia
Assay: NCI-60 one-dose screen, 48 h (100 = growth as untreated, 0 = no growth, -100 = all killed)
Conditions: 10 µM unless noted

Row | Compound | growth
1 | CCNC(=O)Nc1nc2ccc(Oc3ccnc(C(=O)NC)c3)cc2s1 | 94.7%
2 | N/C(=N\OC(=O)c1ccccc1)C(C(=O)NOC(=O)c1ccccc1)C1CCCCC1 (stereo unspecified) | 1.73% (active)
3 | OC(CSc1ccccc1)CN1CCN(c2cccc(Cl)c2)CC1 (stereo unspecified) | 85.7%
4 | Nc1nc(Nc2ccccc2)c2ncn(Cc3cc4c(cc3Br)OCO4)c2n1 | -11.7% (active)
5 | CCOC(=O)C(Cc1ccccc1)n1c(O)c(C=Nc2ccc(C(=O)OCCN(CC)CC)cc2)sc1=O (stereo unspecified) | 97.8%
6 | CCOC(=O)c1c(C)c(C(=O)OCC)n(C)c1C | 85.9%
7 | COc1ccc2c(c1)OC(N)=C(C#N)C2c1ccc(F)c(F)c1 (stereo unspecified) | -18.4% (active)
8 | COc1cc2ncnc(Nc3ccc(OCc4cccc(F)c4)c(Cl)c3)c2cc1NC(=O)C1CCCC1 | 99%
9 | O=C(/C=C/c1ccc(Oc2ccc(Br)cc2)cc1)c1ccc(Br)cc1 | 88%
10 | O=C(CC1Sc2ccccc2NC1=O)NNc1ccc(F)cc1 (stereo unspecified) | 14.3%
11 | COc1cccc2c1c1nc3cc(C)c(C)cc3nc1n2CCN(C)C | 15.3%
12 | NNc1ncnc2c1ncn2C1OC(CO)C(O)C1O (stereo unspecified) | 34.8%
13 | CC(=O)n1c(-c2ccc(Cl)cc2)nc2c(c1=O)C(c1ccc(Cl)cc1)c1sc3c(Cl)cccc3c1O2 (stereo unspecified) | -15.4% (active)
14 | CCOC(=O)c1cc(C(=O)c2ccc(F)cc2F)n2ccccc12 | 96.4%
15 | COc1ccc(Cl)cc1NC(=O)c1cc2c(n1C)-c1nc(NC(=O)C(C)C)sc1CC2 | 74.7%
16 | CC(=O)C[n+]1ccc(C)cc1Sc1ccccc1C | 109%
17 | CS(=O)(=O)Nc1cc(-c2cc3ncc(C#N)c(Nc4ccc(Oc5ccccc5)c(Cl)c4)c3s2)cnc1Cl | 64.6%
18 | O=C1OC(c2ccccc2)(c2ccccc2)c2ccsc21 | 86.6%
19 | Cc1c(C(=N)C(C#N)C#N)c(=N)oc2c1ccc1ccccc12 | 65.2%
20 | C/C(=N\Nc1ccc([N+](=O)[O-])cn1)c1ccc(N)cc1 | -30.8% (active)
21 | CCCCCCCCN(CCCCCCCC)CC(O)c1cc(-c2ccccc2)nc2ccc(OC)cc12 (stereo unspecified) | -28.4% (active)

Row | Compound | growth
22 | CC1CC=CCC1C1OCC(C)(C)CO1 (stereo unspecified) | 91.8%
23 | CCC(N)(C(=O)O)c1ccc(F)cc1 (stereo unspecified) | 87.1%
24 | CC[C@]12C=CCN3CC[C@@]4(c5cc([C@H]6CCC(=O)N6)c(OC)cc5N(C)[C@H]4[C@@](O)(C(=O)OC)[C@@H]1OC(C)=O)[C@@H]32 | 109% [2.5 µM]
25 | O=C(/C=C/c1ccc[nH]1)c1ccc(-n2ccc(C(F)(F)F)n2)c(F)c1 | -11.3% (active)
26 | COC(=O)/C=C1/CCC2C3CCC4=CC(=O)C(Br)CC4(C)C3C(=O)CC12C (stereo unspecified) | 75.1%
27 | c1cc(NCCc2ccncc2)nc(-n2cnc3ccccc32)c1 | 67.7%
28 | CCN(CC)CCCCCCNc1cccc2cc(Br)cnc12 | -51.7% (active)
29 | COc1cc2nc(Nc3cccc(NC(C)=O)c3)nc(N)c2cc1OC | 102%
30 | CCC(c1ccc(OC)cc1)C(CC)c1ccc(O)c(CN2CCCC2)c1 (stereo unspecified) | -45.9% (active)
31 | COC(=O)[C@]1(C)CCC[C@]2(C)c3ccc(C(C)C)cc3C(=O)[C@@H](Br)[C@@H]12 | 68.1%
32 | COc1cc(/C=C\c2cc(OC)c(OC)c(OC)c2)cc(N)c1OC | 48.8%
33 | C=CCc1cc(Cl)cc2c(OC(C)=O)c(C(C)=O)c(-c3ccccc3)nc12 | 107%
34 | O=C1OCC2=C1C(c1cccc(Br)c1)c1cc3c(cc1N2CCO)OCCO3 (stereo unspecified) | -23.7% (active)
35 | CCN(CCO)CCNc1ccc(C)c2sc3cc(OC)ccc3c(=O)c12 | 67.5%
36 | O=C1/C(=C/c2ccccc2)COc2ccc(O)cc21 | 33.9%
37 | CCOc1ccccc1/C=N\N=C(N/N=C/c1ccccc1OCC)N/N=C/c1ccccc1OCC | 11.9%
38 | COC(=O)c1nc(=S)[nH]c(C(=O)OC)c1C(=O)c1ccc(Cl)c(Cl)c1 | 101%
39 | Cc1cc(Nc2nc(SCc3ccc(C(=O)Nc4ccc(F)cc4N)cc3)nn3cccc23)n[nH]1 | -26.4% (active)
40 | Cc1cc(CO)c(O)c(CO)c1 | 80.5%
41 | COc1ccc2c(c1)O/C(=C\c1ncc([N+](=O)[O-])n1C)C2=O | -3.86% (active)
